Laboratory results reported in PubChem BioAssay (Tox21).
Unmarked numbers belong to inactive results. Inconclusive results are not listed. Where a call stands in place of a potency, no number is given. Activity calls are given as the source filed them. Unless noted, calls follow the shape of the full dose curve.

Key:
[1] = Nuclear factor erythroid 2-related factor 2/antioxidant responsive element (Nrf2/ARE) small molecule agonists: qHTS cell viability counter screen in human keratinocytes (AID 1919968; active = well fitted curve in the direction sought with a large enough effect in the repeat runs; an effect the other way counts as inactive or inconclusive; also: nearly all actives have a fitted effect of over 55% in size; also: potency is read from the fitted curve at half-maximal effect)
Procedure, shortened: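 KeratinoSens cells (HaCaT keratinocytes stably carrying an ARE-luciferase reporter) were seeded at 1,500 cells/well and rested 5 h at 37 C/5% CO2. They were then exposed to compounds in DMSO for 23 h. Viability was read by CellTiter-Fluor fluorescence after 1 h.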

[2] = target: Gonadotropin-releasing hormone receptor (Homo sapiens) (UniProt P30968); experiment: Human gonadotropin-releasing hormone receptor (GnRHR) small molecule agonists, calcium flux assay in GnRHR-HEK293 cells (AID 1920063); also: nearly all actives have a fitted effect of over 35% in size
Gonadotropin-releasing hormone receptor (Homo sapiens), sequence (P30968 whole entry, looked up): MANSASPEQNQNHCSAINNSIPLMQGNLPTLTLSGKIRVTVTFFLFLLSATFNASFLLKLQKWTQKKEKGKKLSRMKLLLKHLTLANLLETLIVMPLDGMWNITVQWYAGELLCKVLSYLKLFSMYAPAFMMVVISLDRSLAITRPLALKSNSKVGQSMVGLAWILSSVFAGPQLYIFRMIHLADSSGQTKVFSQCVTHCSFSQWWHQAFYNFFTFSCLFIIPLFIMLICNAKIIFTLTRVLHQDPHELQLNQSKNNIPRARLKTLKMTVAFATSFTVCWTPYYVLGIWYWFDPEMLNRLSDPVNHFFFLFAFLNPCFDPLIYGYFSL
Procedure, shortened: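 HEK293 cells stably expressing human GnRHR were plated 18 h at 37 °C, loaded with calcium dye 1 h at 37 °C, then given compound in agonist mode; fluorescence (Ex/Em 480/540) read kinetically for 3 min at 1 s intervals.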

[3] = target: KiSS-1 receptor (Homo sapiens) (UniProt Q969F8); experiment: Human kisspeptin (KISS1R) small molecule agonists, calcium flux assay in KISS1R-HEK293 cells (AID 1920064; active = well fitted curve in the direction sought with a large enough effect in the repeat runs; an effect the other way counts as inactive or inconclusive)
KiSS-1 receptor (Homo sapiens), sequence (Q969F8 whole entry, looked up): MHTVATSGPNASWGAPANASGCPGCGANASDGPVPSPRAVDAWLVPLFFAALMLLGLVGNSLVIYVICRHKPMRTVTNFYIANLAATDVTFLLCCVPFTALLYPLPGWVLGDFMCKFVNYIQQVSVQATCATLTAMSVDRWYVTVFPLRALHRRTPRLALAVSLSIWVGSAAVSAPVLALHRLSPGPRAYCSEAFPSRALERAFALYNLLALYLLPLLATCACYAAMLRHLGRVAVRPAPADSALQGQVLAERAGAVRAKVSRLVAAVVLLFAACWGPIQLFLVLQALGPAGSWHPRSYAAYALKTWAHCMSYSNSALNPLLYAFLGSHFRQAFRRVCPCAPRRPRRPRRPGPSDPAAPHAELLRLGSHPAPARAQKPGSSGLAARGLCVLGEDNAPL
Procedure, shortened: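 HEK293 cells stably expressing human KISS1R were plated 18 h at 37 °C, loaded with calcium dye for 1 h at 37 °C, then given compound by pin tool. Fluorescence (Ex/Em 480/540) was read kinetically for 3 min.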

[4] = G protein-coupled receptor (GPCR) small molecule agonists, calcium flux assay: HEK293 wild type cell line counter screen (AID 1920065)
Procedure, shortened: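 Cells were plated and cultured 18 h at 37 C/5% CO2, then loaded with calcium dye for 1 h at 37 C. Compounds in DMSO were pin-transferred in agonist mode, and fluorescence (Ex/Em 480/540) was read kinetically for 3 min at 1 s intervals.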

[5] = p53 small molecule agonists, cell-based qHTS assay with human liver microsomes (AID 1963577)
Procedure, shortened: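 Compounds act here after metabolic activation: human liver microsomes and NADPH, both at 0.5 mg/mL final, were co-added to p53RE-bla cells. Incubation ran 16 h at 37 C, followed by LiveBLAzer detection.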

[6] = p53 small molecule agonists, cell-based qHTS assay with rat liver microsomes (AID 1963578)
Procedure, shortened: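 Read-out is beta-lactamase reporter fluorescence (LiveBLAzer, 2 h, room temperature, dark) in p53RE-bla cells treated 16 h at 37 C with compound, rat liver microsomes and NADPH, both 0.5 mg/mL final.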

[7] = p53 small molecule agonists, cell-based qHTS assay with human liver microsomes: qHTS cell viability counter screen (AID 1963579); also: nearly all actives have a fitted effect of over 45% in size; also: potency is read from the fitted curve at half-maximal effect
Procedure, shortened: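 Cells carrying the p53 response-element beta-lactamase reporter are treated for 16 h at 37 C with test compounds in the presence of human liver microsomes and NADPH (both 0.5 mg/mL final); ATP-based CellTiter-Glo luminescence then reports viability.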

[8] = p53 small molecule agonists, cell-based qHTS assay with rat liver microsomes: qHTS cell viability counter screen (AID 1963580); also: nearly all actives have a fitted effect of over 45% in size
Procedure, shortened: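 HCT-116 p53RE-bla, 4,000 cells/well, 5 h pre-incubation; cpd + rat liver microsomes 0.5 mg/mL + NADPH 0.5 mg/mL (final); 16 h, 37 C; CellTiter-Glo, 30 min RT; luminescence.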

[9] = p53 small molecule agonists, cell-based qHTS assay: qHTS cell viability counter screen (AID 1963581); also: nearly all actives have a fitted effect of over 45% in size
Procedure, shortened: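 p53RE-bla HCT-116 cells were exposed to compounds for 16 h at 37 C; after the beta-lactamase FRET read in the same wells, CellTiter-Glo was added and luminescence (intracellular ATP) read after 30 min at room temperature.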

[10] = target: 5-hydroxytryptamine receptor 2A (Homo sapiens) (UniProt P28223); experiment: 5-hydroxytryptamine receptor 2A (HTR2A) small molecule antagonists, cell-based qHTS assay (AID 1963586); also: nearly all actives have a fitted effect of over 45% in size
5-hydroxytryptamine receptor 2A (Homo sapiens), sequence (P28223 whole entry, looked up): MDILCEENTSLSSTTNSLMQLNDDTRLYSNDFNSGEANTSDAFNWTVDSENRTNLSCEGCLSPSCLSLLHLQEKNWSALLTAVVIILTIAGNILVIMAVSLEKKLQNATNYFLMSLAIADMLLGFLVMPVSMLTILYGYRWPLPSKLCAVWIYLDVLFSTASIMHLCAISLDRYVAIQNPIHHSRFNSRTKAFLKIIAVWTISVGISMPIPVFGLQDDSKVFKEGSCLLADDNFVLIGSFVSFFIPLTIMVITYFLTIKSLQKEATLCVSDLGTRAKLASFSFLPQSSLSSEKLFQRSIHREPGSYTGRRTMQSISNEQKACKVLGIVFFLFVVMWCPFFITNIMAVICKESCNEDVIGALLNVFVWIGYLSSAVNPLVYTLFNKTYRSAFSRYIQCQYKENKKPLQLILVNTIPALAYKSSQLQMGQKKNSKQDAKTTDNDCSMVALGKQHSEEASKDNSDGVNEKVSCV
Procedure, shortened: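 Antagonist-mode intracellular calcium assay: DOI (4 nM) added after 5 min compound pre-incubation at room temperature to dye-loaded HTR2A-CHO cells. Fluorescence followed for 3 min, sampled every second.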

[11] = target: 5-hydroxytryptamine receptor 2A (Homo sapiens) (UniProt P28223); experiment: 5-hydroxytryptamine receptor 2A (HTR2A) small molecule agonists, cell-based qHTS assay (AID 1963587); also: nearly all actives have a fitted effect of over 30% in size
Procedure, shortened: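 Kinetic calcium-flux fluorescence (2 min, 1 sec intervals) after compound addition in agonist mode. HTR2A-CHO cells were cultured 18 h, then dye-loaded 1 h at 37 C.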

[12] = target: Muscarinic acetylcholine receptor M1 (Homo sapiens) (UniProt P11229); experiment: Cholinergic receptor muscarinic 1 (CHRM1) small molecule antagonists, cell-based qHTS assay (AID 1963588); also: nearly all actives have a fitted effect of over 40% in size
Muscarinic acetylcholine receptor M1 (Homo sapiens), sequence (P11229 whole entry, looked up): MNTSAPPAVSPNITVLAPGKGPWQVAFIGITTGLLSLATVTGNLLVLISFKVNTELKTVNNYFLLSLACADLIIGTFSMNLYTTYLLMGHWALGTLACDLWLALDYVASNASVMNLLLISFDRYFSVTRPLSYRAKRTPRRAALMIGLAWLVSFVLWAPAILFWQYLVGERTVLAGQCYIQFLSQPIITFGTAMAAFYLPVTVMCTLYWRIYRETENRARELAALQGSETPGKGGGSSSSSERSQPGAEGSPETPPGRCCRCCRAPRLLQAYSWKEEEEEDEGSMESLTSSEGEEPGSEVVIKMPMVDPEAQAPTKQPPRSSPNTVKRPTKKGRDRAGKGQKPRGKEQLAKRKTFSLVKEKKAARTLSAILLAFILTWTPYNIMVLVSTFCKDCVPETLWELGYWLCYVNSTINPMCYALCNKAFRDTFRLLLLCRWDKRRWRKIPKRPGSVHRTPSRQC
Procedure, shortened: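 CHRM1-CHO calcium-flux assay, antagonist mode. Cells were seeded 18 h, dye-loaded 1 h at 37 C and given compound for 5 min at RT, then acetylcholine was added at 50nM. FDSS fluorescence was read 3 min; 15 concentrations, three runs.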

[13] = target: Muscarinic acetylcholine receptor M1 (Homo sapiens) (UniProt P11229); experiment: Cholinergic receptor muscarinic 1 (CHRM1) small molecule agonists, cell-based qHTS assay (AID 1963589); also: nearly all actives have a fitted effect of over 35% in size
Procedure, shortened: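 CHO cells stably expressing human CHRM1, seeded 18 h at 37 C/5% CO2, dye-loaded 1 h at 37 C, then given compound in agonist mode; intracellular calcium fluorescence read kinetically at 1 s intervals. Fifteen concentrations, three independent runs.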

[14] = cAMP Responsive Elements (CRE) small molecule agonists, cell-based qHTS assay (AID 1963590)
Procedure, shortened: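 CRE-bla HEK 293T cells in DMEM with 10% dialyzed FBS, NEAA, pyruvate and 25 mM HEPES were plated 18 h at 37 C/5% CO2, then exposed to compounds in DMSO for 3 h before LiveBLAzer B/G FRET substrate addition.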

[15] = cAMP Responsive Elements (CRE) small molecule antagonists, cell-based qHTS assay (AID 1963591; active = well fitted inhibition curve with a large enough effect in the signal ratio in the repeat runs, not every such curve was filed as active; the % refers to the signal ratio; also: potency is read from the fitted curve at half-maximal effect)
Procedure, shortened: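 CRE-bla HEK293T cells were plated 18 h at 37 °C/5% CO2, pinned with compound in DMSO, then stimulated with NKH477 at 0.25 uM final for 3 h. LiveBLAzer B/G FRET substrate was added and plates incubated 2 h at room temperature.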

[16] = target: Beta-2 adrenergic receptor (Homo sapiens) (UniProt P07550); experiment: Adrenergic beta2 receptor (ADRB2) small molecule antagonists, cell-based qHTS assay (AID 1963592); also: series mostly up to about 92 µM; nearly all actives have a fitted effect of over 50% in size
Beta-2 adrenergic receptor (Homo sapiens), sequence (P07550 whole entry, looked up): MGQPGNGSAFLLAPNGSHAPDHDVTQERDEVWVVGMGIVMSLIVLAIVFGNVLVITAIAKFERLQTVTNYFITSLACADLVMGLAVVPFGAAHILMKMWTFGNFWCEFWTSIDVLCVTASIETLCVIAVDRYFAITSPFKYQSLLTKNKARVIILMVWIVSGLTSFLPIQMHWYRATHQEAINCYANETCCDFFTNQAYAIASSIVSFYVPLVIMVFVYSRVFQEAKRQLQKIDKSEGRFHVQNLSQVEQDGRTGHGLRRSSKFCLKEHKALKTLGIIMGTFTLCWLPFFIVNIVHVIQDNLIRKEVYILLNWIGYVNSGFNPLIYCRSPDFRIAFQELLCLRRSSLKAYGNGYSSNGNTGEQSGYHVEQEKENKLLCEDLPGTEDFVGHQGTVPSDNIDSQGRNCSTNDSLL
Procedure, shortened: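 Cells (CHO, stable ADRB2 overexpression) incubated 18-20hr at 37C; compounds added from DMSO; agonist mix (1nM isoproterenol, 100uM IBMX, 25uM Ro-20-1724) added; 0.5hr RT; d2-cAMP and anti-cAMP-cryptate added; 1hr RT; 665/615 nm read.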

[17] = target: D(2) dopamine receptor (Homo sapiens) (UniProt P14416); experiment: Dopamine D2 receptor (DRD2) small molecule agonists, cell-based qHTS assay (AID 1963594); also: nearly all actives have a fitted effect of over 35% in size
D(2) dopamine receptor (Homo sapiens), sequence (P14416 whole entry, looked up): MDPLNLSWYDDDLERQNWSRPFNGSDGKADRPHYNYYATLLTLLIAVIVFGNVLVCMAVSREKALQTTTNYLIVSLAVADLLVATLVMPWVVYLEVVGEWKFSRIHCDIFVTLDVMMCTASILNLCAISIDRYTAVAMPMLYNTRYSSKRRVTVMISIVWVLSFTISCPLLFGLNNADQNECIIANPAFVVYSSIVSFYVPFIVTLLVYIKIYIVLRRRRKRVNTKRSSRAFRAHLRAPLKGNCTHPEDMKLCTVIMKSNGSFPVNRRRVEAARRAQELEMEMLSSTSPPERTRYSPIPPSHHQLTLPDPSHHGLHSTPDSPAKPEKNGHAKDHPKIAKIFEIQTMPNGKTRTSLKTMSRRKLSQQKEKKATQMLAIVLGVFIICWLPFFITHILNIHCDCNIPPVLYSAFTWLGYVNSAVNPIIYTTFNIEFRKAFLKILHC
Procedure, shortened: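 cAMP accumulation in DRD2-HEK293 cells measured by HTRF after 1 h detection; compounds added 10 min before NKH477 (200nM […]) forskolin-analogue stimulation, 30 min at room temperature, with Ro20-1724 present at 0.1 mM final.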

[18] = p53 small molecule agonists, cell-based qHTS assay (AID 1963582; active = well fitted activation curve with a large enough effect in the signal ratio in the repeat runs, not every such curve was filed as active; the % refers to the signal ratio)
Procedure, shortened: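 p53RE-bla beta-lactamase reporter cells rested 5 h at 37 C/5% CO2, then received compounds in DMSO by pin transfer and were incubated 16 h at 37 C. LiveBLAzer B/G FRET substrate was loaded for 2 h at room temperature before fluorescence reading.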

[19] = target: D(2) dopamine receptor (Homo sapiens) (UniProt P14416); experiment: Dopamine D2 receptor (DRD2) small molecule antagonists, cell-based qHTS assay (AID 1963595; active = well fitted inhibition curve with a large enough effect in the signal ratio in the repeat runs, with a control signal flat; the % refers to the signal ratio)
Procedure, shortened: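 HTRF cAMP read-out at 665 and 620 nm emission (340 nm excitation). Antagonist mode: compounds were tested against 12 nM quinpirole in DRD2-HEK293 cells, with 200 nM NKH477 raising cAMP and 0.1 mM Ro20-1724 blocking its breakdown.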

[20] = target: Beta-2 adrenergic receptor (Homo sapiens) (UniProt P07550); experiment: Adrenergic beta2 receptor (ADRB2) small molecule agonists, cell-based qHTS assay (AID 1963593);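 also: CHO cells stably overexpressing human ADRB2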
Procedure, shortened: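 CHO cells stably over-expressing ADRB2 were plated overnight at 37C, then dosed with compounds plus a stimulation mix containing 100uM IBMX and 25uM Ro-20-1724 for 0.5hr at room temperature. cAMP was measured by HTRF competition, 1hr.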

For `OCCN1CCN(CCO)CC1`, the Potency [1] was “inactive”, the Potency [2] was “inactive” and the Potency [3] was “inactive”. For the same compound, the Potency [4] was “inactive”, the Potency [5] was “inactive” and the Potency [6] was “inactive”. The Potency [7] was “inactive”, the Potency [8] was “inactive” and the Potency [9] was “inactive”. The Potency [10] was “inactive”, the Potency [11] was “inactive” and the Potency [12] was “inactive”. For the same compound, the Potency [13] was “inactive”, the Potency [14] was “inactive” and the Potency [15] was “inactive”. The Potency [16] was “inactive” and the Potency [17] was “inactive”.
For `Oc1ccc2ccccc2c1`, the Potency [1] was “inactive”, the Potency [2] was “inactive” and the Potency [3] was “inactive”. The Potency [4] was “inactive”, the Potency [5] was “inactive” and the Potency [6] was “inactive”. The Potency [7] was “inactive”, the Potency [8] was “inactive” and the Potency [18] was “inactive”. The Potency [10] was “inactive”, the Potency [11] was “inactive” and the Potency [12] was “inactive”. For the same compound, the Potency [13] was “inactive”, the Potency [14] was “inactive” and the Potency [15] was “inactive”. For the same compound, the Potency [16] was “inactive”, the Potency [17] was “inactive” and the Potency [19] was “inactive”.
In the case of `Oc1ccc(C2(c3ccc(O)c(C4CCCCC4)c3)CCCCC2)cc1C1CCCCC1`, the Potency [1] is reported as 12.2 µM (active), the Potency [2] is reported as “inactive” and the Potency [3] is reported as “inactive”. For the same compound, the Potency [4] was “inactive”, the Potency [5] was “inactive” and the Potency [6] was “inactive”. The Potency [7] was 20.4 µM (active), the Potency [8] was “inactive” and the Potency [10] was “inactive”. For the same compound, the Potency [11] was “inactive”, the Potency [12] was “inactive” and the Potency [13] was “inactive”. For the same compound, the Potency [15] was 21.7 µM (active), the Potency [16] was “inactive” and the Potency [17] was “inactive”. The Potency [19] was “inactive”.
For `CCCCCCOC(=O)c1ccccc1`, the Potency [1] was “inactive”, the Potency [2] was “inactive” and the Potency [3] was “inactive”. The Potency [4] was “inactive”, the Potency [5] was “inactive” and the Potency [6] was “inactive”. For the same compound, the Potency [7] was “inactive”, the Potency [8] was “inactive” and the Potency [10] was “inactive”. For the same compound, the Potency [11] was “inactive”, the Potency [12] was “inactive” and the Potency [13] was “inactive”. The Potency [14] was “inactive”, the Potency [16] was “inactive” and the Potency [17] was “inactive”. For the same compound, the Potency [19] was “inactive”.
With `CN(CCCN1c2ccccc2CCc2ccccc21)CC(=O)c1ccc(Cl)cc1` the Potency [1] was “inactive”, the Potency [2] was “inactive” and the Potency [3] was “inactive”. The Potency [4] was “inactive”, the Potency [5] was “inactive” and the Potency [6] was “inactive”. For the same compound, the Potency [7] was “inactive”, the Potency [8] was “inactive” and the Potency [11] was “inactive”. The Potency [13] was “inactive”, the Potency [14] was “inactive” and the Potency [15] was “inactive”. For the same compound, the Potency [16] was “inactive” and the Potency [17] was “inactive”.
In the case of `C/C=C1\[C@H]2C=C(C)C[C@]1(N)c1ccc(=O)[nH]c1C2`, the Potency [1] is reported as “inactive”, the Potency [2] is reported as “inactive” and the Potency [3] is reported as “inactive”. For the same compound, the Potency [4] was “inactive”, the Potency [5] was “inactive” and the Potency [6] was “inactive”. The Potency [7] was “inactive”, the Potency [8] was “inactive” and the Potency [9] was “inactive”. The Potency [18] was “inactive”, the Potency [14] was “inactive” and the Potency [15] was “inactive”. The Potency [16] was “inactive”, the Potency [20] was “inactive” and the Potency [17] was “inactive”. The Potency [19] was “inactive”.
In the case of `CS(=O)(=O)Nc1ccc([N+](=O)[O-])cc1Oc1ccccc1`, the Potency [1] is reported as “inactive”, the Potency [2] is reported as “inactive” and the Potency [3] is reported as “inactive”. For the same compound, the Potency [4] was “inactive”, the Potency [5] was “inactive” and the Potency [6] was “inactive”. The Potency [7] was “inactive”, the Potency [8] was “inactive” and the Potency [9] was “inactive”. The Potency [18] was “inactive”, the Potency [14] was “inactive” and the Potency [16] was “inactive”. The Potency [20] was “inactive”, the Potency [17] was “inactive” and the Potency [19] was “inactive”.
For `C[C@](N)(Cc1ccc(O)cc1)C(=O)O`, the activity change, negative = cytotoxicity [1] was 5.45% [at 8.39 µM], the activity change [2] was -1.06% [at 5.22 µM, hits give high values] and the activation [3] was -0.73% [at 6.97 µM]. For the same compound, the activation [4] was 0.0455% [at 5.23 µM], the activation [5] was 3.02% [at 5.99 µM] and the activation [6] was -3.92% [at 5.99 µM]. It also gave an activity change, negative = cytotoxicity [7] of 8.09% [at 5.99 µM], an activity change, negative = cytotoxicity [8] of -5.36% [at 5.99 µM] and an activity change, negative = cytotoxicity [9] of -19.4% [at 5.99 µM]. It also gave an activation [18] of -6.7% [at 5.99 µM], an activation [14] of -0.0581% [at 8.39 µM] and an activity change, negative = inhibition [15] of 2.35% [at 8.39 µM]. The activity change, negative = inhibition [16] was 3.74% [at 8.39 µM], the activation [20] was 23.8% [at 8.39 µM] and the activation [17] was -6.61% [at 8.39 µM]. The activity change, negative = inhibition [19] was -5.15% [at 8.38 µM].
